Each structure is given as a SMILES string. Values joined by “and” are separate entries in the source; they are usually repeats but may differ in a detail not shown here. Identical values can stand only once. About 83,000 compounds went through this panel and 20% of them were active in at least one assay; those are over-represented in the sample as a whole.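 Cell lines were cultured in 96-well plates, exposed to a single compound concentration, and assessed for percent growth 48 hours later.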 A number with no mark means an inactive call. Active and inactive are the calls of the source. How the source made its calls: active means growth percent below 10; inactive means the rest.

This assay has as its system MDA-MB-468 breast. Briefly: NCI-60 one-dose screen, 48 h (100 = growth as untreated, 0 = no growth, -100 = all killed). Conditions: 10 µM unless noted.
Take `O=C1NC(=O)C(Cc2ccc(OCc3ccc(-c4ccc(Cl)cc4Cl)cc3)cc2)S1` (stereo not given): the growth is 14.3%.
With `Clc1cc2c(c(CSc3nc4ccccc4n4cccc34)c1)OCOC2` the figure was -1.64% (active); with `COc1cc(OC)cc(-c2ccc(-c3ccc(C(=N)N)s3)s2)c1`, -76.9% (active).
In the case of `CNC(=O)c1cc(N2CCc3cc(NC(=O)Nc4ccc(Cl)c(C(F)(F)F)c4)ccc32)ccn1`, the growth is 57%.
With `CC1Cc2c(Cl)ncnc2N(C)c2ccc(O)cc21` (stereo not given) the figure was -6.93% (active); with `Clc1ccc(SSc2ccc(Cl)cc2)cc1`, 95.7% and 95.5%; with `O=[N+]([O-])c1ccc(Oc2ccccc2Cl)c([N+](=O)[O-])c1`, 64.2%.
For `Cc1ccc2sc3c(NCCCNCCO)nc4ccccc4c3c(=O)c2c1` the value was 42.5%; for `O=C1NC(c2ccc(Cl)c(Cl)c2)=C/C1=C\c1ccccc1`, 63.3%; for `Cc1ccc(C2=Nc3c(ccc4c(C)c(C)c(=O)oc34)OC2)cc1`, 113%.
For `CC(C)=CCc1cc(O)cc2c1OC(C=C(C)C)C1=C2C(=O)C2=C(NCCS2(=O)=O)C1=O` (stereo not given) the value was -27% (active).
For `c1cc(NCCCCN2CCOCC2)c2ccc3c(ccc4c(NCCN5CCOCC5)ccnc43)c2n1`, the growth was 75.8%.
For `Oc1ccc(CCl)c2cccnc12` the value was 86.2%.
For `COc1ccc2nc(-c3ccc(-n4cncc4-c4ccc(OC)c(N)c4)cc3)sc2c1` the value was 114%.
For the compound `O=C(Cn1nc(-c2cccc3ccccc23)ccc1=O)NCc1cccc(Cl)c1`, the growth is 12.8% [50 µM].
Turning to `CCOC(=O)CSSCC(=O)OCC`, the growth is 117%.
With `Cc1nc(-c2cc3ccccc3oc2=O)ccc1C(=O)/C=C/c1ccc(Cl)c(Cl)c1` the figure was 110%; with `COc1cc(C2Nc3ccccc3S2)cc(CN2CCOCC2)c1O` (stereo not given), 26.3%; with `Nc1[nH]n2cc(-c3ccccc3)nc2c1N=Nc1ccc(S(N)(=O)=O)cc1`, 32.6%.
With `COc1cc(/C=C\c2cc(/C=C\c3ccc(O)c(OC)c3)n(C(=O)CNc3ccc(Cl)cc3)n2)ccc1O` the figure was 1.63% (active).
Consider `O=C(CO[N+](=O)[O-])Nc1ccc(C(=O)/C=C/c2ccc3c(c2)OCO3)cc1`, for which the growth was 91.9%.
As for `CCCCCN(CCCCC)CC(O)c1c(Cl)ccc2ccccc12` (stereo not given), the growth was 78.9%.
With `Cc1ccc(S(=O)(=O)N/N=C2\CCCc3ccccc32)cc1` the figure was 95.7%; with `CC(=O)N(O)CCCCCNC(=O)CCC(=O)N(O)CCCCCNC(=O)CCC(=O)N(O)CCCCCN(CCCCCCCCCC[P+](c1ccccc1)(c1ccccc1)c1ccccc1)CCCCCCCCCC[P+](c1ccccc1)(c1ccccc1)c1ccccc1`, -42.6% (active).
For `CSc1nc2c(c(=O)n1C)N=C1c3ccccc3C(=O)C1C(c1ccccc1)N2` (stereo not given) the value was 54.8%.
With `CCOc1ccc(C(C[N+](=O)[O-])Sc2ccccc2N)cc1` (stereo not given) the figure was -58.4% (active); with `O=S(=O)(NCCCNc1nccc(-c2c(-c3cccc(F)c3)nc3occn23)n1)c1cccc2ccccc12`, 15.3%.
With `Cn1c(=O)c2c(nc3n2CCN(CCc2ccc(OCCN4CCOCC4)cc2)C3)n(C)c1=O`, the growth was 97.9%.
`CC(C)=NOC(C)C(=O)O` (stereo not given): the growth is 106%.
For `O=C1/C(=C/c2ccc(Cl)cc2)CN(Cc2cn(CCNc3ccnc4cc(Cl)ccc34)nn2)C/C1=C\c1ccc(Cl)cc1` the value was -76.2% (active); for `O=C1c2cc3c(cc2-c2c1c1ccc(Cl)cc1c(=O)n2C[C@H](O)[C@@H](O)[C@H](O)CO)OCO3`, -63.4% (active); for `CCCc1ccnc(NS(=O)(=O)c2ccc(N)cc2)n1`, 8.05% (active).
For `Cc1ccc(NSc2ccccc2[N+](=O)[O-])cc1` the value was 17.6%.
For `CCN(CC)S(=O)(=O)c1cccc([N+](=O)[O-])c1` the value was 91.4%.
For the compound `CN(C)C(=O)Oc1cccc([N+](C)(C)C)c1`, the growth is 102%.
For `CCOc1nc(-c2ccccc2)cc2c(O)c(C(=O)NC(C)C)[nH]c(=O)c12` the value was 101%; for `COc1ccc2[nH]c(O)c(/C=c3/cc4c(c(-c5cc(OC)c(OC)c(OC)c5)n3)=Nc3ccccc3-4)c2c1`, 49.7%; for `CCc1cnc(=S)n(-c2ccccc2)c1`, 117%.
With `COC(=O)[C@H](Cc1cn(C)cn1)NC(=O)[C@@H](NC(=O)Nc1cc(C(F)(F)F)cc(C(F)(F)F)c1)C(C)C`, the growth is -60.4% [100 µM] (active).
Regarding `COc1ccc(C(=O)CC(c2ccccc2)C(C#N)c2ccccc2)cc1` (stereo not given), the growth is 69.8%.

These data come from PubChem BioAssay (NCI).
